Values without a mark were called inactive.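 How the source made its calls: active = MAPPIT score above the 99th percentile of random reference set scores in the same batch; inactive = at or below it.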
B1: nAChRbeta1 (protein)
chain: MESSCKSWLLCSILVLVAFSLVSASEDEERLVRDLFRGYNKLIRPVQNMTQKVGVRFGLAFVQLINVNEKNQVMKSNVWLRLVWYDYQLQWDEADYGGIGVLRLPPDKVWKPDIVLFNNADGNYEVRYKSNVLIYPTGEVLWVPPAIYQSSCTIDVTYFPFDQQTCIMKFGSWTFNGDQVSLALYNNKNFVDLSDYWKSGTWDIIEVPAYLNVYEGDSNHPTETDITFYIIIRRKTLFYTVNLILPTVLISFLCVLVFYLPAEAGEKVTLGISILLSLVVFLLLVSKILPPTSLVLPLIAKYLLFTFIMNTVSILVTVIIINWNFRGPRTHRMPMYIRSIFLHYLPAFLFMKRPRKTRLRWMMEMPGMSMPAHPHPSYGSPAELPKHISAIGGKQSKMEVMELSDLHHPNCKINRKVNSGGELGLGDGCRRESESSDSILLSPEASKATEAVEFIAEHLRNEDLYIQTREDWKYVAMVIDRLQLYIFFIVTTAGTVGILMDAPHIFEYVDQDRIIEIYRGK
B2: CG5902 (protein)
chain: MSNSHYNNYQQQQPHSSNGDPEYQHQQMVHQPQRFSNGHGMKTVAVPDMCLFCFEVLDCELNNVDGPSVPVFSNDAYPLFVTWKIGRDKRLRGCIGTFSAMELHHGLREYALTSAFKDSRFAPISRDELPRLTVSVSILQNFEEAQGHLDWQLGVHGIRIEFLTERGCKRTATYLPQVATEQGWDQLQTIDSLLRKGGYRAAITPETRKSIKLTRYRSQEIQMHYKEYREYQERRAQFGKVQC

Experiments:
Assay in all cases: MAPPIT interaction score (arbitrary units); higher = stronger binary interaction signal, active = hit call of the paper
CG14767 = conditions: pair source set: RRS
Protocol: (§1)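 MAPPIT in HEK293T cells: Drosophila bait and prey ORFs (from the FlyBi ORF collection) were co-transfected in quadruplicate, with two wells stimulated by erythropoietin. Interaction-dependent JAK-STAT activation was read out with a STAT-responsive firefly luciferase reporter. Positive calls use the 99th percentile of random reference set (RRS) scores within each batch […]. Batches Dvs01 and Dvs02 used the N-N configuration and Dvs04 the N-C configuration. Pairs come from FlyBi screens, CuraGen, DPiM, Finley Y2H, Lit-BM-16, Lit-BS-16 and RRS.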

CG30472 = conditions: MAPPIT configuration: N-N; pair source set: RRS
Protocol: as §1

trbd = conditions: MAPPIT configuration: N-N; pair source set: screen_1
Protocol: as §1
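Further: HEK293T cells with Epo stimulation, STAT-responsive firefly luciferase reporter, fold induction versus unstimulated cells divided by the larger fold induction of two negative controls lacking either bait or prey.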

Binder | MAPPIT interaction score (CG14767; MAPPIT configuration: N-C) | MAPPIT interaction score (CG14767; MAPPIT configuration: N-N) | MAPPIT interaction score (CG30472) | MAPPIT interaction score (trbd)
B1 | 0.324 | 0.0737 | -0.0464 | –
B2 | – | – | – | 2.52 (active)

— the supplement of paper PMC10105736
